Assay [1] can be described thus: ATG_CRE_CIS: Attagene CIS-FACTORIAL HepG2 Assay for human cAMP Responsive Element (CRE) binding protein 3 (AID 2282926). The conditions noted are these: HepG2 CRE cis-reporter, Attagene multiplexed mRNA; actives raise or lower the signal. A digest of the protocol:
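Endogenous transcription factor activity read via CRE-regulated reporter transcripts in transfected HepG2 cells. After 24 h exposure, RNA was reverse-transcribed, amplified, fluorescently labelled and sized by capillary electrophoresis; gain or loss fitted against DMSO.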

Assay [2] concerns the target CCAAT/enhancer-binding protein beta (Homo sapiens) (UniProt P17676). Briefly: ATG_C_EBP_CIS: Attagene CIS-FACTORIAL HepG2 Assay for human CCAAT/Enhancer Binding Protein (C/EBP) beta (AID 2282927). The conditions noted are these: HepG2 Attagene cis-factorial transcription factor reporter; actives raise or lower the signal. The procedure, abridged:
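Endogenous transcription factor activity in human liver HepG2 cells is inferred from induction of a CEBPB-linked reporter mRNA. Exposure lasts 24 h; activity is fitted in both directions relative to DMSO.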

Assay [3] is described as follows: ATG_CMV_CIS: Attagene CIS-FACTORIAL HepG2 Assay for human CMV (Internal Marker) (AID 2282928).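 Also: endpoint acts as a background internal control marker rather than a target.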 The note with it: HepG2 CMV promoter reporter, transcription factor profiling; actives raise or lower the signal. The procedure, abridged:
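24 h chemical treatment, HepG2 with transient multi-reporter transfection; RNA → oligo(dT) RT → PCR → 6-FAM extension → HpaI digest → CE fluorescence. Bidirectional fit, DMSO negative control.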

Assay [4] in a line: ATG_DR4_LXR_CIS: Attagene CIS-FACTORIAL HepG2 Assay for human Liver X Receptor (LXR), DR4 submotif (AID 2282929). The conditions noted are these: HepG2 Attagene DR4 cis-reporter, mRNA transcription; actives raise or lower the signal. A digest of the protocol:
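Endogenous factor activity at a DR4 cis-element is read as reporter mRNA in transiently transfected HepG2 cells. Exposure lasts 24 h; transcripts are amplified, fluorescently labelled and sized by capillary electrophoresis, with DMSO as baseline.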

Assay [5] concerns the target Aryl hydrocarbon receptor (Homo sapiens) (UniProt P35869). Briefly: ATG_Ahr_CIS: Attagene CIS-FACTORIAL HepG2 Assay for human Aryl Hydrocarbon Receptor (Ahr) (AID 2282930). The conditions noted are these: HepG2 AhR cis-factorial reporter transcription; actives raise or lower the signal. A digest of the protocol: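 Transient MRTU transfection of HepG2 → 24 h compound exposure → total RNA, oligo(dT) RT → PCR, 6-FAM extension, HpaI cut → CE fluorescence. DMSO = baseline; bidirectional curve fit.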

Assay [6] is described as follows: ATG_AP_1_CIS: Attagene CIS-FACTORIAL HepG2 Assay for human Activator Protein 1 (AP-1) (AID 2282931). The conditions noted are these: HepG2 Attagene cis-factorial AP-1 reporter mRNA; actives raise or lower the signal. The procedure, abridged: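 Fluorescence of labelled PCR fragments separated by capillary electrophoresis gives reporter mRNA levels. HepG2 with transfected cis-regulated reporter units, 24 h exposure; DMSO serves as baseline for bidirectional curve fits.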

Assay [7] in a line: ATG_AP_2_CIS: Attagene CIS-FACTORIAL HepG2 Assay for human Activator Protein 2 (AP-2) (AID 2282932). The conditions noted are these: HepG2 AP-2 cis-reporter, Attagene transcription factor profiling; actives raise or lower the signal. The procedure, abridged: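 Endogenous transcription factor activity is reported through transfected multiplex reporter constructs in HepG2, after 24 h of compound exposure. Transcripts were quantified by RT-PCR and capillary electrophoresis of fluorescent fragments. Bidirectional fit against DMSO.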

Assay [8] can be described thus: ATG_BRE_CIS: Attagene CIS-FACTORIAL HepG2 Assay for human Bone Morphogenetic Protein (BMP) Response Element (BRE) (AID 2282933). The note with it: HepG2 BMP response element reporter, Attagene transcription factor profiling; actives raise or lower the signal. The procedure, abridged:
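Endogenous transcription factor activity at a BMP response element was monitored in transfected HepG2 cells 24 h after dosing. Fluorescent RT-PCR products were resolved by capillary electrophoresis, and activity was fitted in both directions versus DMSO.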

Assay [9] has as its target Retinoic acid receptor alpha (Homo sapiens) (UniProt P10276). Briefly: ATG_DR5_RAR_CIS: Attagene CIS-FACTORIAL HepG2 Assay for human Retinoic Acid Receptor Alpha (RARE), DR5 submotif (AID 2282934).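 As to AC50: reporter responds to endogenous RAR alpha beta and gamma in HepG2 not RARA alone.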 The note with it: HepG2 Attagene cis-factorial RARE DR5 reporter, mRNA; actives raise or lower the signal. The procedure, abridged: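 Transient MRTU transfection of HepG2; 24 h compound treatment; TriZol RNA, oligo(dT) RT, PCR, FAM labelling, capillary electrophoresis. Bidirectional fit vs DMSO. Endogenous TF activity at DR5 RARE.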

Assay [10] addresses Transcription factor E2F1 (Homo sapiens) (UniProt Q01094). Briefly: ATG_E2F_CIS: Attagene CIS-FACTORIAL HepG2 Assay for human E2F Transcription Factor 1 (AID 2282935). The note with it: HepG2 Attagene cis-reporter, E2F reporter RNA transcripts; actives raise or lower the signal. The procedure, abridged:
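Gain or loss of reporter transcript, fitted against DMSO, reflects E2F1-driven transcription. Transiently transfected HepG2 dosed 24 h before RNA isolation. Quantified by fluorescent RT-PCR products separated by capillary electrophoresis.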

Assay [11] can be described thus: ATG_E_Box_CIS: Attagene CIS-FACTORIAL HepG2 Assay for human Enhancer Box (E-box) (AID 2282936). The note with it: HepG2 E-box cis-reporter transcription, actives raise or lower the signal. The procedure, abridged: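 E-box-driven reporter transcripts measured in transiently transfected HepG2 after 24 h exposure: RNA reverse-transcribed, PCR-amplified, fluorescently labelled, digested and resolved by capillary electrophoresis. Gain or loss relative to DMSO.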

Assay [12] is described as follows: ATG_M_61_CIS: Attagene CIS-FACTORIAL HepG2 Assay for M61 Transcription Factor (Internal Marker) (AID 2282937). The note with it: HepG2 Attagene CIS-FACTORIAL M61 internal marker reporter; actives raise or lower the signal. The procedure, abridged: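 This endpoint serves as an internal background control within a multiplexed HepG2 cis-reporter panel. Cells are exposed for 24 h; reporter mRNA is amplified, fluorescently labelled and sized by capillary electrophoresis, with DMSO as negative control.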

Assay [13] can be described thus: ATG_EGR_CIS: Attagene CIS-FACTORIAL HepG2 Assay for human Early Growth Response 1 (EGR1) (AID 2282938). The conditions noted are these: HepG2 Attagene CIS-FACTORIAL EGR reporter mRNA; actives raise or lower the signal. The procedure, abridged: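 HepG2, transient MRTU transfection (cis promoters), 24 h compound. RNA → RT (oligo-dT) → PCR → 6-FAM labelling → HpaI cut → CE fluorescence. Bidirectional fit, DMSO baseline.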

A short description of assay [14]: ATG_M_19_CIS: Attagene CIS-FACTORIAL HepG2 Assay for M19 Transcription Factor (Internal Marker) (AID 2282939). The conditions noted are these: HepG2 Attagene CIS-FACTORIAL M19 internal marker reporter; actives raise or lower the signal. A digest of the protocol: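 Background-control endpoint from a multiplexed HepG2 reporter panel. Cells carrying cis-regulated reporter constructs are treated 24 h, then reporter transcripts are amplified, fluorescently labelled and sized by capillary electrophoresis. DMSO defines baseline.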

The nature of assay [15]: ATG_ERE_CIS: Attagene CIS-FACTORIAL HepG2 Assay for Estrogen Response Element (ERE) (AID 2282940). The note with it: HepG2 ERE cis-reporter, Attagene RNA transcript; actives raise or lower the signal. The procedure, abridged: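 Cells used were human hepatoma HepG2, transfected with multiple reporter transcription units under cis-regulatory promoters. Reporter mRNA, read 24 h post-dosing via fluorescent RT-PCR products on capillary electrophoresis, was fitted bidirectionally relative to DMSO.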

The nature of assay [16]: ATG_Ets_CIS: Attagene CIS-FACTORIAL HepG2 Assay for human Erythroblast Transformation Specific (ETS) (AID 2282941). The conditions noted are these: HepG2 ETS cis-reporter transcription, actives raise or lower the signal. A digest of the protocol: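 Cis-regulated reporter mRNA induction in HepG2 (transient transfection), 24 h exposure, RT-PCR plus capillary electrophoresis detection; DMSO serves as negative control and baseline.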

Assay [17] has as its target Hepatocyte nuclear factor 3-beta (Homo sapiens) (UniProt Q9Y261). The assay is described as follows: ATG_FoxA2_CIS: Attagene CIS-FACTORIAL HepG2 Assay for human Forkhead box A2 (FOXA2) (AID 2282942). The conditions noted are these: HepG2 cis-reporter transcription factor activity, 24 h; actives raise or lower the signal. A digest of the protocol:
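Cells: HepG2, transient multiplex reporter transfection. Exposure 24 h. Detection: reporter-specific RT-PCR, fluorescent labelling, restriction digest, capillary electrophoresis. Analysis: bidirectional curve fit, DMSO as negative control.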

The nature of assay [18]: ATG_FoxO_CIS: Attagene CIS-FACTORIAL HepG2 Assay for human Forkhead box O (FoxO) (AID 2282943). The note with it: HepG2 Attagene cis-reporter, FoxO element, mRNA; actives raise or lower the signal. The procedure, abridged: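 HepG2, transient MRTU transfection (cis element, endogenous TFs). Dose 24 h. TriZol RNA → oligo(dT) RT → PCR → 6-FAM primer extension → HpaI cut → CE. Gain/loss vs DMSO.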

A short description of assay [19]: ATG_GATA_CIS: Attagene CIS-FACTORIAL HepG2 Assay for human GATA Binding Protein (AID 2282944). The conditions noted are these: HepG2 GATA cis-element reporter, Attagene multiplex mRNA; actives raise or lower the signal. The procedure, abridged:
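Endogenous transcription factor activity was captured through cis-promoter-driven reporters in transfected HepG2 cells. After 24 h exposure, reporter transcripts were quantified by RT-PCR with fluorescent capillary electrophoresis, and responses fitted both directions against DMSO.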

The nature of assay [20]: ATG_GLI_CIS: Attagene CIS-FACTORIAL HepG2 Assay for human Zinc Finger Protein GLI1 (AID 2282945). The note with it: HepG2, Attagene cis-factorial reporter mRNA, GLI element; actives raise or lower the signal. A digest of the protocol:
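Bidirectional curve fits relative to DMSO, using reporter mRNA levels from RT-PCR plus capillary electrophoresis. Cells were HepG2 transiently carrying cis-regulated reporter constructs, harvested 24 h after dosing.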

The source made the active and inactive calls. The calls were made as follows: active = hit-call score of the fitted dose curve at least 0.9, where 1 is the maximum; inactive = score below 0.9.

Retinoic acid receptor alpha (Homo sapiens), sequence (P10276 whole entry, looked up): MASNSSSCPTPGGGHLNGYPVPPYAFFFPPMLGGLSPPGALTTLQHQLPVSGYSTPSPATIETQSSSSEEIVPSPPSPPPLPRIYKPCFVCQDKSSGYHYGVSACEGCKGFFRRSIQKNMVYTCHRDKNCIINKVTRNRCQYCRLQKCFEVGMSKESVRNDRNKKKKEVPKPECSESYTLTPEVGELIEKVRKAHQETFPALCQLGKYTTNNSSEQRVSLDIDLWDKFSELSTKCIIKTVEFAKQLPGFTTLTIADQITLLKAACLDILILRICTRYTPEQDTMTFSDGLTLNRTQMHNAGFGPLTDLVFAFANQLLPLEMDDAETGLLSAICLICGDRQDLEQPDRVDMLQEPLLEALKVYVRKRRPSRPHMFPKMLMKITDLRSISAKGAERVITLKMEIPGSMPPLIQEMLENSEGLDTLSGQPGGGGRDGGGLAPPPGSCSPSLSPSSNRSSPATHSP
CCAAT/enhancer-binding protein beta (Homo sapiens), sequence (P17676 whole entry, looked up): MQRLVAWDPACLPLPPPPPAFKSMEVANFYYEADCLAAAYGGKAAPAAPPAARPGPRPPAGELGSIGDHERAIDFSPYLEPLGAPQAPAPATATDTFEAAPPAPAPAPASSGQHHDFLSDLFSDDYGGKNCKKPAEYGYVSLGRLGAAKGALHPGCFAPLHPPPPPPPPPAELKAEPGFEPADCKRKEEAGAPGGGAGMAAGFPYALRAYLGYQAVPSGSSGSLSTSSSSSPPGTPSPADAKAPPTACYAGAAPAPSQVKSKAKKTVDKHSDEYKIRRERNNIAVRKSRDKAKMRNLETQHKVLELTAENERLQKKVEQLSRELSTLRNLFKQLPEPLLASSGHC
Hepatocyte nuclear factor 3-beta (Homo sapiens), sequence (Q9Y261 whole entry, looked up): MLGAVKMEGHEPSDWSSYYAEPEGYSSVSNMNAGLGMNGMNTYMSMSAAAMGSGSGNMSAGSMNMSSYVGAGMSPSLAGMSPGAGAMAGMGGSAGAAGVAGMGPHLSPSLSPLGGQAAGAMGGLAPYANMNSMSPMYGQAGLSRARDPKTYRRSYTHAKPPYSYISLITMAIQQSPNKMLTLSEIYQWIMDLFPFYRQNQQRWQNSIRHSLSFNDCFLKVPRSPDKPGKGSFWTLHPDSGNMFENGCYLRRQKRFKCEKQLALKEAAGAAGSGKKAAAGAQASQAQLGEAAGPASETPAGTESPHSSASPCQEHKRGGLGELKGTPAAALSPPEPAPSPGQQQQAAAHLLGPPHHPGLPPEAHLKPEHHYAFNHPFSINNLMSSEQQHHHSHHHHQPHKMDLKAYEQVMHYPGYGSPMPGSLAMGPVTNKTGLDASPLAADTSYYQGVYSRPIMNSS
Aryl hydrocarbon receptor (Homo sapiens), sequence (P35869 whole entry, looked up): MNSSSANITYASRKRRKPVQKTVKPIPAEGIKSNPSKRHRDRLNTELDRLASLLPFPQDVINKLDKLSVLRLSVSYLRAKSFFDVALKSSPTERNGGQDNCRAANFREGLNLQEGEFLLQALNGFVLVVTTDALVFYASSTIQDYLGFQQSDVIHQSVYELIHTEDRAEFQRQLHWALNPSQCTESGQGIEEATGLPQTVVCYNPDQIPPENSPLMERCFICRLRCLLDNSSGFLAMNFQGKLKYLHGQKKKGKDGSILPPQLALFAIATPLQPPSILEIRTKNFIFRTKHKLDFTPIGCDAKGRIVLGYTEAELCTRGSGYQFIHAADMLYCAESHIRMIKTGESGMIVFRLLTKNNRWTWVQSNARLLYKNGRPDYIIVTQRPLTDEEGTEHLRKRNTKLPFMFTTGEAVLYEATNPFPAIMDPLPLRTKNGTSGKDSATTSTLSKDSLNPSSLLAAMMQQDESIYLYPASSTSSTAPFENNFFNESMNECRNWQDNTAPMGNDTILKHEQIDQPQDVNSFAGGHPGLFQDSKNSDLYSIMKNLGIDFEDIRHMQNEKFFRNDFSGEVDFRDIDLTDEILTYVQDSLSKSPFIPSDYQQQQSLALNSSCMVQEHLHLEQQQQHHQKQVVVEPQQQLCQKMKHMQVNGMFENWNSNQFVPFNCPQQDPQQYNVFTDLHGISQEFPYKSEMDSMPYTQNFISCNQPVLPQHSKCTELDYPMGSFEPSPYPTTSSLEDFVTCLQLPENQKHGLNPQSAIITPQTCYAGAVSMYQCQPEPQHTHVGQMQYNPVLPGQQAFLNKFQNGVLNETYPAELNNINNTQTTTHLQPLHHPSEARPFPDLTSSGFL
Transcription factor E2F1 (Homo sapiens), sequence (Q01094 whole entry, looked up): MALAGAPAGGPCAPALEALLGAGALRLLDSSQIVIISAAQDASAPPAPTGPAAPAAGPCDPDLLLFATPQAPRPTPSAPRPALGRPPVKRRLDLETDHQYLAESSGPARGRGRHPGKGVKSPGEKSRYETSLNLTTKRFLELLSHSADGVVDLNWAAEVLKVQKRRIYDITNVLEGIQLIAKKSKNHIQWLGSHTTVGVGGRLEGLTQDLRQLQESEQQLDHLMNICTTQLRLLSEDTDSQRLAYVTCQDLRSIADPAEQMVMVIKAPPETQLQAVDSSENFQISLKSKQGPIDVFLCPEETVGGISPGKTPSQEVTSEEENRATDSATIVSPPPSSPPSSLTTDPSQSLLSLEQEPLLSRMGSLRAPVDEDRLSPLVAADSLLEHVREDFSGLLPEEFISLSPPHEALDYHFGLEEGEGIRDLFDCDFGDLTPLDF

For the molecule `CC(C)=CCC[C@H](C)CCO`, the call in assay [1], in [2], in assay [3], in [4], in [5] and in [6] was inactive. Moreover, the call in assay [7], in assay [8], in [9], in assay [10], in assay [11] and in [12] was inactive. In addition, the call in assay [13], in [14], in assay [15], in assay [16], in assay [17] and in assay [18] was inactive. Besides, the molecule was classed as inactive in assay [19] and in assay [20].
For orientation: AC50 means the midpoint of the concentration-response curve, whichever way the signal moves. With `CC1=NN(c2cc(S(=O)(=O)O)ccc2Cl)C(=O)C1N=Nc1ccccc1` (configuration not stated), the outcome in assay [1], in [2], in assay [3], in [4], in [6] and in [7] was inactive. Also, the call in [8], in assay [9], in assay [10], in assay [11], in [12] and in assay [13] was inactive. Also, the call in [14], in assay [15], in [16], in assay [17], in [19] and in assay [20] was inactive. Further, the concentration at half-maximal activity (AC50) in assay [5] was 0.541 µM (active).
As to `COC(=O)c1sccc1S(N)(=O)=O`, the molecule was called inactive in [1], in assay [2], in assay [3], in assay [4], in assay [5] and in [6]. The molecule was called inactive in assay [7], in assay [8], in [9], in [10], in [11] and in assay [12]. Moreover, the molecule was classed as inactive in assay [13], in assay [14], in assay [15], in assay [16], in assay [17] and in assay [20].
Take `N#CCc1ccc(Cl)cc1Cl`: the molecule was called inactive in assay [1], in assay [2], in [3], in assay [4], in [6] and in assay [7]. The molecule was called inactive in assay [8], in [9], in [10], in assay [11], in assay [12] and in [13]. Further, the result in assay [14], in [15], in assay [16], in [18], in [19] and in [20] was inactive. The AC50 in assay [5] is 18.6 µM (active).
In the case of `NCCCN1CCN(CCCN)CC1`, the call in assay [1], in [2], in [3], in assay [4], in [5] and in [6] was inactive. Further, the outcome in assay [7], in [8], in [9], in [10], in assay [11] and in assay [12] was inactive. For the same molecule, the molecule was called inactive in assay [13], in assay [14], in assay [15], in [16], in [18] and in assay [19]. For the same molecule, the molecule was classed as inactive in assay [20].
For the molecule `C#CC1(O)CC[C@H]2[C@@H]3CCC4=CCCC[C@@H]4[C@H]3CC[C@@]21C` (some centres not stated), the molecule was classed as inactive in [1], in assay [2], in assay [3], in assay [5], in assay [6] and in [7]. Also, the molecule was called inactive in [10], in [11], in [12], in [17], in assay [18] and in [19]. The call in assay [20] was inactive. Moreover, the AC50 in assay [4] is 1.24 µM (active); in [8] it was 34 µM (active); in assay [9], 49 µM (active); in [14], 55.9 µM (active); in assay [15], 0.0188 µM (active); in assay [16] it was 62.5 µM (active).
`Cc1cccc(C(=O)O)c1`: the result in assay [1], in assay [2], in assay [3], in [4], in assay [5] and in [6] was inactive. The result in [7], in [8], in [9], in assay [10], in assay [11] and in [12] was inactive. Further, the outcome in [14], in assay [15], in assay [17], in [18], in assay [19] and in assay [20] was inactive.

The values are drawn from PubChem BioAssay (EPA / NIEHS).
